For 51 compounds, Percent Effect results are on record in ChEMBL document CHEMBL3988442, “University of Dundee, Small-Polar-MMV Screening Library” (2021).

SMILES strings stand for the structures.

Assay [1] concerns the target T1, Aspartate--tRNA(Asp/Asn) ligase (Mycobacterium tuberculosis (strain ATCC 25618 / H37Rv)) (UniProt P9WFW3). Further: in the data most compounds retested in dose-response had high values.
T1 sequence (whole entry): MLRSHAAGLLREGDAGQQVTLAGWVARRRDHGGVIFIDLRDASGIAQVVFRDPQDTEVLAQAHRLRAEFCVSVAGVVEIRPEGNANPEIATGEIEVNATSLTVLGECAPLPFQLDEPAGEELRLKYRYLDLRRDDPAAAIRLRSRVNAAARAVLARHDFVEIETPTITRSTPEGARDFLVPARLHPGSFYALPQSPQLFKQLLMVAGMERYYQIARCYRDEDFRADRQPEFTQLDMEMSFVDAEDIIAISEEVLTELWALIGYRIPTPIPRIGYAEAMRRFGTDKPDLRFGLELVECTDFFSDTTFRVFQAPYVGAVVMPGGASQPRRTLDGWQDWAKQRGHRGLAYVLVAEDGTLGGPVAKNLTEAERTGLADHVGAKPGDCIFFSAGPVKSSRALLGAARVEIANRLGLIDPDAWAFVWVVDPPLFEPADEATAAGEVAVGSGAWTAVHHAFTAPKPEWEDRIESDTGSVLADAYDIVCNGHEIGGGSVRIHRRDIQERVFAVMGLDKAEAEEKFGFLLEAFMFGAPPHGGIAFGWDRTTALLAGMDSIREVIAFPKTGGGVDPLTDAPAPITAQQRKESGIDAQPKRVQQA
Nature of the assay: Assay for Asp RNA synthetase-1 from Mycobacterium tuberculosis. Format: functional. To be noted: 30 µM. More on the design: scale not given: direction of the effect not stated beside the values.

In assay [2] the target is Shiga toxin 2 (Escherichia coli O157:H7) (UniProt P09385+P09386). Nature of the assay: E. coli 0.157:H7 Shiga Toxin SOP - stx2 screening assay. The note with it: 30 µM. Format: functional. The arrangement: scale not given: direction of the effect not stated beside the values.

Regarding `COCC1CN(Cc2ccc(OC)cc2)Cc2nn(C)cc21` (configuration not stated), the figures for the Percent Effect in assay [1] and in assay [2] were 14.5% and -22.6%, respectively.
Consider `CC(C)[C@H](NC(=O)NC1CCS(=O)(=O)C1)C(=O)NCc1ccccc1Cl` (some centres not stated), for which the Percent Effect was 0.145% in assay [1] and -30% in assay [2].
On to `Cc1cc(CN2CCN(C(=O)NCc3nc(C)cs3)CC2)on1`, for which the Percent Effect in assay [1] turned out to be 2.33%; in assay [2], 27.5%.
`CCc1nc(C)c(C(=O)NCCNc2cnccn2)s1`: the Percent Effect in assay [1] is 4.33%; in assay [2], 8.72%.
Consider `Cc1cc(CNC(=O)NC(C)c2ccncc2)no1` (configuration not stated), for which the Percent Effect was 7.94% in assay [1] and -40% in assay [2].
For the compound `Cc1cc(C2CCCN(C(=O)c3ccc(C)[nH]c3=O)C2)n[nH]1` (configuration not stated), the Percent Effect is -1% in assay [1] and 3.9% in assay [2].
The like results for `O=C(NCc1cccnc1)C1CC(=O)N(CC2CC2)C1` (configuration not stated) were, in that order, -3.29% and -8.28%.
For `C=C(C)CN(Cc1cccc(O)c1)C1CCC(O)CC1` (configuration not stated), the Percent Effect came to 5.8% in assay [1] and 18.1% in assay [2].
Consider `CN(Cc1ccncc1)CC(c1cccs1)N1CCOCC1` (configuration not stated), for which the Percent Effect in assay [1] is -5.01%; in assay [2] it was -26%.
Turning to `Cc1ccc(N2CCCC(NCC(=O)Nc3cc(C)no3)C2)nn1` (configuration not stated), the Percent Effect in assay [1] is -0.917%; in assay [2] it was -55.3%.
The like results for `COc1cc(N2CC[C@H](O)[C@@H]2Cc2cnn(C)c2)ncn1` were, in that order, -4.05% and -1.67%.
Turning to `CCCc1ncc(C(=O)N2CCOC(c3nc(C)n[nH]3)C2)s1` (configuration not stated), the Percent Effect in assay [1] is 0.888%; in assay [2], 2.31%.
As for `CCOc1ccccc1OC1CCN(C(=O)c2ccc(=O)[nH]n2)CC1`, the Percent Effect was -5.79% in assay [1] and 32.3% in assay [2].
The like results for `O=C(c1cccs1)N1CC[C@H](O)[C@@H]1Cc1ccccc1` were, in that order, 0.296% and -7.22%.
In the case of `O=C(N[C@@H]1CN(c2ncccn2)C[C@@H]2CCCO[C@@H]21)c1cnccn1`, the Percent Effect in assay [1] is 4.51%; in assay [2], -15.4%.
The like results for `CN(CCCNc1cc(N2CCCC2CO)ncn1)S(C)(=O)=O` (configuration not stated) were, in that order, 7.01% and -30%.
For `CCn1c(Cn2cncn2)nnc1C1CCN(C(=O)CCSC)CC1`, the results for the Percent Effect in assay [1] and in assay [2] were 1.37% and 8.61%, respectively.
On to `O=C(C1CC=CC1)N1CCC2(CC1)CN(Cc1ccccn1)CCO2`, for which the values for the Percent Effect in assay [1] and in assay [2] were -0.381% and 3.35%, respectively.
On to `CC1CN(C(=O)NCCCn2cncn2)CCO1` (configuration not stated), for which the values for the Percent Effect in assay [1] and in assay [2] were -7.24% and 31.5%, respectively.
As for `CCn1ccnc1CN1CCN(CC(O)Cn2cccn2)CC1` (configuration not stated), the results for the Percent Effect in assay [1] and in assay [2] were -1.83% and -31.5%, respectively.
Take `Cc1cc(-c2cnc(NCc3cccnc3)nc2C(C)C)on1`: the values for the Percent Effect in assay [1] and in assay [2] were 6.13% and 10.2%, respectively.
Take `Cc1nn(C)c(N(C)C)c1CNCc1cccnc1-n1cncn1`: the Percent Effect in assay [1] was -4.35%; in assay [2], -5.81%.
For `COc1ccc(CN2C[C@H](OCC3CCOCC3)[C@H]3COC[C@H]32)cc1`, the figures for the Percent Effect in assay [1] and in assay [2] were -1.6% and 1.49%, respectively.
For `CCCc1cc(C(=O)N2CCCC(n3ccnc3C)C2)[nH]n1` (configuration not stated) the same measures were -3% and -5.55%.
Consider `CN(C)C(=O)CN1CCC2(CCCN(Cc3cccn3C)C2)C1=O` (configuration not stated), for which the Percent Effect in assay [1] is 2.49%; in assay [2] it was -13.9%.
The like results for `COc1c(CNCc2ccc(CN(C)C)cc2)c(C)nn1C` were, in that order, 2.29% and -30.1%.
As to `Cc1nc(C)c(CNC(=O)NC(c2nnc3n2CCC3)C(C)C)s1` (configuration not stated), the Percent Effect in assay [1] is 0.0985%; in assay [2], -7.7%.
`O=C(c1ccc(Br)s1)N1CCN(Cc2ccc(OC(F)(F)F)cc2)CC1`: the Percent Effect is -3.13% in assay [1] and -21.7% in assay [2].
For `CCC(NC(N)=O)c1ccccc1OCC(=O)N1CCCC1` (configuration not stated), the values for the Percent Effect in assay [1] and in assay [2] were -1.5% and -58.1%, respectively.
As to `CC(C)CCn1[nH]c(CNc2ccccc2)nc1=O`, the Percent Effect was 5.27% in assay [1] and -8.36% in assay [2].
For `CNc1ccc(CC2CCCN(C(=O)c3cnc(C)nc3)C2)nn1` (configuration not stated) the same measures were 1.57% and -10.7%.
Regarding `O=C(COc1coc(CN2CCCCC2)cc1=O)Nc1ccc(Cl)cc1`, the Percent Effect in assay [1] is 3.86%; in assay [2], -36.2%.
For `CCc1noc(CN2CCN(C(=O)N(C)C)CC2)n1` the same measures were -1.26% and 5.9%.
Regarding `CN(C)[C@@H]1CN(Cc2ccoc2)C[C@@H]2CCCO[C@@H]21`, the Percent Effect in assay [1] is -2.7%; in assay [2], 2.87%.
In the case of `CN(Cc1nccn1CC(F)(F)F)C(=O)c1cccc(C#N)c1`, the Percent Effect is 1.68% in assay [1] and -1.08% in assay [2].
Take `Cn1cc(CN2CCC(F)(F)C3(CCN(c4cnccn4)C3)C2)cn1` (configuration not stated): the Percent Effect in assay [1] was -3.65%; in assay [2] it was -4.7%.
On to `COC[C@@]12CC[C@@H](N3CCOCC3)C[C@H]1CCN(c1ncccn1)C2`, for which the figures for the Percent Effect in assay [1] and in assay [2] were -4.45% and 17.6%, respectively.
With `CNc1ccc(CC2CCCN(C(=O)c3cncnc3C)C2)nn1` (configuration not stated), the Percent Effect in assay [1] was found to be 0.485%; in assay [2] it was 29.8%.
For the compound `CC1CCN(CCNC(=O)C2CCN(S(N)(=O)=O)CC2)CC1`, the Percent Effect in assay [1] was 1.78%; in assay [2], 0.821%.
For the compound `CCn1c(C)nnc1CN(C)C1CCN(CCc2ccncc2)C1` (configuration not stated), the Percent Effect worked out at 2.19% in assay [1] and 13.6% in assay [2].
The like results for `CCCn1ncc(CN2C[C@@H]3CCCN3C[C@@H]2CCSC)c1C` were, in that order, -1.92% and -13.3%.
Turning to `O=C(NCc1nnc2n1CCCC2)N(Cc1ccccc1F)C1CC1`, the Percent Effect in assay [1] was -1.44%; in assay [2], 7.01%.
On to `Cc1cnn(CC2CCCCN2C(=O)CN(C)C2CC2)c1` (configuration not stated), for which the Percent Effect in assay [1] is 2.98%; in assay [2], -50.8%.
For `Cn1cc(CN2CCOCC3(C2)CN(c2ccccc2)C(=O)CO3)cn1` (configuration not stated) the same measures were 5.42% and 4.18%.
Regarding `Cc1cc(C(=O)N2C[C@@H]3COC[C@]3(COCc3cccnc3)C2)no1`, the results for the Percent Effect in assay [1] and in assay [2] were 0.918% and -6.54%, respectively.
With `CC(C)NC(=O)N1CCC(n2ccc(C(F)(F)F)n2)CC1`, the Percent Effect in assay [1] is -2.88%; in assay [2] it was -0.886%.
Regarding `NC(=O)c1nc(COc2ccc3c(c2)OCO3)no1`, the Percent Effect in assay [1] is -0.145%; in assay [2] it was -76.3%.
As for `Cc1ncccc1O[C@H]1CCN(C(=O)Cc2cccs2)CC[C@@H]1O`, the Percent Effect in assay [1] is -2.28%; in assay [2], -7.15%.
`CC(C)c1nnc2ccc(N3CCC(C(=O)Nc4nccs4)CC3)nn12`: the Percent Effect in assay [1] is -2.93%; in assay [2], -32.8%.
The like results for `COc1cc(CNC2CCCc3c2cnn3C)cc(OC)c1` (configuration not stated) were, in that order, -0.657% and 18.7%.
On to `CCCn1nc2c(cc1=O)CN(CC(=O)Nc1nnc(C)s1)CC2`, for which the Percent Effect is 8.7% in assay [1] and -2.85% in assay [2].
